Assay outcomes as filed in PubChem BioAssay.
PLK1 kinase inh – human PLK1 kinase inhibitors, primary screen, biochemical, TR-FRET; recombinant PLK1 kinase, TR-FRET peptide phosphorylation; 0.53% of 97,000 active; inhibition, % at 10 µM; AID 619, 2007;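 active means inhibition of 50% or more in the single-concentration screen; inactive means inhibition below 50%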;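 further: 0% = DMSO max control and 100% = H-89 dihydrochloride min control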
LYP act – LYP phosphatase activators, primary screen, biochemical, DiFMUP fluorescence, 2 µM. activation, % at 2 µM. Tyrosine-protein phosphatase non-receptor type 22 (Homo sapiens), Q9Y2R2. recombinant LYP; 0 = plate median, 100 = signal doubled. 0.11% of 96,000 active. AID 697, 2007;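 active means activation at 2 µM above a set limit, the mean plus 5 SD, cut at about 37% in these data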
Target sequence (Q9Y2R2 whole entry, looked up): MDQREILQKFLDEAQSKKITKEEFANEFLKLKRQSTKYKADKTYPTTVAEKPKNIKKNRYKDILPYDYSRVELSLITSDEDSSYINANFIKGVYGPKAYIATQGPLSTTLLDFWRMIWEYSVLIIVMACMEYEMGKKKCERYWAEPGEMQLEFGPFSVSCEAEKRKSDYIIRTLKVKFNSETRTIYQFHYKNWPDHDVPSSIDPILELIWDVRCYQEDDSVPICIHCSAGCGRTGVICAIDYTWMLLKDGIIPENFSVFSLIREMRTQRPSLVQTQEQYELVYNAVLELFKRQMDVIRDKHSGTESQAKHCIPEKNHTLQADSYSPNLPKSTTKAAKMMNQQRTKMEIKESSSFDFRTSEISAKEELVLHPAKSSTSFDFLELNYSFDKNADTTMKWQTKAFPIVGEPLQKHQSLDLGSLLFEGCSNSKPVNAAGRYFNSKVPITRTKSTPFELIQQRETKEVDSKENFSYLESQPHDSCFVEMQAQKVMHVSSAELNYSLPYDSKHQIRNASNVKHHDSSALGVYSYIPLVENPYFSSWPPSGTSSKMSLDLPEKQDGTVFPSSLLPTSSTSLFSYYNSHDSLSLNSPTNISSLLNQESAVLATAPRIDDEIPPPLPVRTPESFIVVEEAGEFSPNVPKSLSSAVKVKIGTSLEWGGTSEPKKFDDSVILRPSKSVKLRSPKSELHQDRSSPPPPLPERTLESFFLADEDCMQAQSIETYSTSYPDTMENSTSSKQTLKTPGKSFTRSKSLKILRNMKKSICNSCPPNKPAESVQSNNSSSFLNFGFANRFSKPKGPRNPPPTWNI
PLK1 PBD inh – Plk1 polo box domain binding inhibitors, primary screen, biochemical, fluorescence polarization; Serine/threonine-protein kinase PLK1 (Homo sapiens), P53350; Plk1 PBD phosphopeptide binding; inhibition, %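 (tested at about 20 µM)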; 0.13% of 97,000 active; AID 693, 2007; in the data active means inhibition above about 34%, passing the limit was not always enough
PTPN22 inh 2 – PTPN22 phosphatase inhibitors, primary screen, biochemical, DiFMUP fluorescence, 2 µM | Tyrosine-protein phosphatase non-receptor type 22 (Homo sapiens), Q9Y2R2 | recombinant LYP catalytic domain | inhibition, % at 2 µM | 0.21% of 96,000 active | AID 640, 2007;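 active means inhibition at 2 µM at or above a set limit, the screen mean plus 3 SD, cut at about 24% in these data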;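 further: 0% = DMSO with enzyme and 100% = enzyme fully blocked by orthovanadate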
EphB4 ephrin blk – EphB4-ephrin-B2 interaction antagonists, primary screen, biochemical, TNYL-RAW peptide probe, fluorescence polarization. Ephrin type-B receptor 4 (Homo sapiens), P54760. EphB4 LBD / TNYL-RAW-Alexa532 peptide. inhibition, % at 7 µM. 0.15% of 97,000 active. AID 720, 2007;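 active means inhibition above the screen-wide mean inhibition plus 3 SD, cut at about 15% in these data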;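 further: 0% = DMSO wells and 100% = excess unlabeled TNYL-RAW peptide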
* hit, by the source's call; . = no result shown; [ ] = dose if it differs, or a comment. The list is not random: actives were taken first. Their share in the collection is about 1.2%.

SMILES | PLK1 kinase inh | LYP act | PLK1 PBD inh | PTPN22 inh 2 | EphB4 ephrin blk
CC(Sc1nnc(-c2ccc(Cl)cc2)n1C)C(N)=O (stereo unspecified) | -3.8 | -2.6 | -24.1 | 3.2 | 3.8
C#CCn1c(=NC(=O)CN2C(=O)CCC2=O)sc2cccc(C)c21 | 62.4* | . | -38.8 | . | -1.7
Cc1cc(C)c(NC(=O)C2CSCCS2)c(C)c1 (stereo unspecified) | -5.8 | -4.5 | -20.4 | 7.7 | 3.3
CCCOc1ccc(C(=O)NNC(=S)NC(=O)c2cc(-c3ccccc3)nc3ccccc23)cc1 | -5.2 | 4.0 | 29.0 | -0.7 | 6.0
COc1cccc(C(C#N)N2CCOCC2)c1 (stereo unspecified) | -14.4 | 8.5 | -47.4 | -6.7 | 22.4*
COCCn1c(SCc2ccc(C(=O)OC)o2)nnc1-c1c[nH]c2ccccc12 | 59.0* | . | 4.4 | . | -6.4
Brc1ccc2[nH]ncc2c1 | 50.7* | 2.8 | -6.2 | -7.2 | -6.6
Brc1ccc(C2=CC(c3cccs3)n3ncnc3N2)cc1 (stereo unspecified) | 19.3 | -3.9 | -122.8 | 6.7 | 5.9
O=C(CCCCCN1C(=O)C2C3C=CC(C3)C2C1=O)Nc1nccs1 (stereo unspecified) | 62.2* | . | -9.3 | . | -5.9
COc1ccc(C(=O)NCC(C)(C)SCc2c(C)cc(C)cc2C)cc1 | -5.7 | -4.3 | -5.5 | 6.5 | 7.5
COc1ccc(CN2C(=O)C(O)(CC(=O)c3ccc4c(c3)OCO4)c3ccccc32)cc1OC (stereo unspecified) | 2.9 | -7.7 | 29.1 | 5.3 | 2.6
C=CCNC(=S)NNC(=O)c1cccn(Cc2cccc(Cl)c2)c1=O | -7.1 | -54.9 | -4.1 | 56.0* | -6.2
Cc1nn(-c2ccccc2)c(C)c1/C=N/NC(=O)c1cc(C23CC4CC(CC(C4)C2)C3)[nH]n1 | -7.0 | -34.3 | 10.0 | 37.7* | -0.8
CCN1CCN(CC(=O)NC2CCCC2)C(=O)C1=O | 67.6* | . | -22.0 | . | 0.7
COc1ccc(Cl)cc1S(=O)(=O)N1CCN=C1C | 64.2* | . | 4.7 | . | -7.2
CCCc1cc(NCC2CCCO2)n2c(nc3ccccc32)c1C#N (stereo unspecified) | -11.7 | -2.3 | 9.2 | 4.8 | -11.0
O=C(Nc1c(Cl)cc(Cl)cc1C(=O)NCc1cccnc1)c1ccc(Cl)cc1Cl | -7.6 | 1.9 | 57.4* | 3.4 | -10.2
COc1ccc(S(=O)(=O)n2nc(OC(=O)c3c(-c4ccccc4Cl)noc3C)cc2N)cc1 | 1.2 | 3.3 | 3.8 | -5.0 | -2.1
Cc1cccc(-c2nc(CS(=O)CC(=O)N3CCCCC3)c(C)o2)c1 (stereo unspecified) | 65.7* | . | -6.5 | . | 1.9
COc1cccc(-n2c(SCC(=O)N3CCOCC3)nnc2-c2c[nH]c3ccccc23)c1 | 63.4* | . | 7.3 | . | 2.0
Cc1c(NC(=O)COC(=O)C(c2ccc(Cl)cc2)C(C)C)c(=O)n(-c2ccccc2)n1C (stereo unspecified) | -15.0 | 4.2 | -10.5 | -6.8 | 16.9*
C(=C/c1ccnc2nc(SC/C=C/c3ccccc3)nn12)/c1ccccc1 | -1.1 | -30.7 | -32.2 | 33.4* | -4.2
COCCNC(=O)c1ccccc1NS(=O)(=O)c1ccc(Br)s1 | -2.8 | 2.2 | -18.3 | 0.2 | 2.9
COc1cccc(-c2nc(CS(=O)(=O)CC(=O)NC3CCCc4ccccc43)c(C)o2)c1 (stereo unspecified) | -14.5 | -2.0 | 26.0 | -0.8 | -1.8
Cc1ccc(CN2CCNC(=O)C2CC(=O)O)cc1 (stereo unspecified) | 60.9* | . | -14.9 | . | -3.8
SMILES | PLK1 kinase inh | LYP act | PLK1 PBD inh | PTPN22 inh 2 | EphB4 ephrin blk
Cc1ccc(C(=O)NCCn2cc(SCC(=O)Nc3nnc(C)s3)c3ccccc32)cc1 | 62.3* | . | 6.9 | . | 4.6
O=[N+]([O-])c1cccnc1NCCNc1ncc(C(F)(F)F)cc1Cl | 8.5 | -6.1 | 7.9 | 8.4 | -0.7
COc1ccc(CCC(C)NC2C3CC4CC(C3)CC2C4)cc1 (stereo unspecified) | 23.0 | -15.2 | 0.8 | 18.0 | 1.8
CCc1nnc(NC(=O)c2c(C)nn(-c3ccccc3)c2Cl)s1 | -4.6 | -2.8 | -0.5 | -0.6 | -7.8
Nc1ccccc1-c1nnc(SCc2ccccc2Cl)[nH]c1=O | -32.0 | -5.2 | 10.2 | 2.6 | -0.3
Cc1ccc(N(C(=O)Cc2c[nH]c3ccccc23)C(C(=O)NC2CCCCC2)c2ccco2)cc1 (stereo unspecified) | -5.5 | 2.3 | 11.8 | 3.1 | 4.7
Cc1sc2nc(CN(Cc3ccccc3)C(=O)NC3CCCCC3)[nH]c(=O)c2c1C | 50.3* | 7.9 | -9.3 | -7.3 | -4.3
O=C(CCc1c[nH]c2ccccc12)NC1CC1 | -5.8 | 4.4 | -5.7 | -2.4 | 3.9
CCN(CC)C(=O)Nc1c(C)n(C)n(-c2ccccc2)c1=O | 54.7* | 12.8 | 14.4 | -11.0 | 1.0
CCCCSc1nnc(-c2c[nH]c3ccccc23)n1C | 68.8* | . | -18.1 | . | 2.0
CCN=C(N/N=C/c1ccc([N+](=O)[O-])cc1)SC | -19.0 | 0.9 | -14.9 | 2.1 | -0.9
O=C(c1ccco1)N1CCC(c2ccccc2)C1 (stereo unspecified) | -4.8 | 11.5 | 5.7 | -14.4 | -11.3
COc1ccc(CN(Cc2cc3cc(OC)c(OC)cc3[nH]c2=O)C(=O)NC2CCCCC2)cc1 | -14.2 | 2.4 | 22.7 | -3.8 | 2.0
C/C(=N/NC(=O)CNc1ccc(C)cc1)c1ccc(Br)s1 | -15.9 | 8.7 | -6.1 | -3.1 | -8.6
CCOC(=O)CSc1nc(N)c(C#N)c(CC(C)C)c1C#N | -12.7 | -3.4 | -33.0 | 0.1 | 6.7
Nc1c(C(=O)NCc2ccco2)c2nc3ccccc3nc2n1CCc1ccccc1F | 23.6 | -24.9 | 7.7 | 25.1* | -0.7
Cc1ccc(-c2nc(CS(=O)(=O)CC(=O)NCCCN3CCN(C)CC3)c(C)o2)cc1 | 28.4 | -9.0 | -9.8 | 8.2 | 4.4
Cc1ccc(C(=O)n2nc(-c3ccco3)nc2N)cc1 | -10.5 | -27.5 | -10.2 | 28.8* | 4.9
O=C(Cc1ccccc1)Nc1ccc(-c2nnc(-c3ccco3)o2)cc1 | -0.9 | -5.1 | -5.3 | 0.7 | 2.1
CN1CCn2c1nc(N1CCOCC1)nc2=O | 2.2 | -33.3 | 6.8 | 30.8* | -1.9
Cc1cc(=O)[nH]c(SC/C=C/c2ccccc2)n1 | -0.2 | -3.9 | 18.2 | 1.1 | -5.5
CCC(C)n1c(C)nc2c(c1=O)c1nc3ccccc3nc1n2CCC1=CCCCC1 (stereo unspecified) | 0.1 | -21.6 | -6.6 | 24.8* | 3.1
Cc1ccc(-n2nnnc2-c2cnc3cc4c(cc3c2C)OCO4)cc1 | -12.6 | 8.0 | -23.1 | -11.3 | 2.5
Cc1[nH]nc2c1C(c1ccoc1)C(C#N)=C(N)O2 (stereo unspecified) | 54.6* | 7.9 | 9.3 | -9.6 | 5.5
O=C(Nc1ccccc1Cl)c1ccc(S(=O)(=O)N2CCOCC2)cc1 | 68.3* | . | -6.8 | . | 3.9
Fc1ccc2c(c1)C1C=CCC1C(c1cc3c(cc1Br)OCO3)N2 (stereo unspecified) | -10.5 | 14.3 | -5.9 | -11.3 | -9.7
